# In the supplement of paper PMC10037445:
# Over roughly 2,900 compounds, “NF-kB SEAP reporter activity, fold change vs agonist alone” has its median near 0.99; the highest 2% begin near 2.6. The list comes from a sample in which the highest values are over-represented; it also holds similar structures and randomly drawn compounds.
# Tests used:
# RAW-Dual [1] = experiment: NF-kB SEAP reporter activity, fold change vs agonist alone; cytotoxicity flag (confluency mask): cytotoxic (confluency <70% of control); higher = enhanced NF-kB activity
# How it was run: (§1)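 After 50 nL of library stock was delivered by pin tool to RAW-Dual macrophages (50,000 cells/well, DMEM, 384-well plates), a PRR agonist was added 1 h later and the plates were kept at 37 °C, 5% CO2. Twenty hours later, IRF was read from supernatant by QuantiLuc luminescence and NF-κB by QuantiBlue absorbance at 620 nm. Reporter activity is stated as fold change over agonist-alone wells. Wells with IncuCyte confluency under 70% of agonist controls in both mask sets were counted as cytotoxic.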
# RAW-Dual [2] = experiment: NF-kB SEAP reporter activity, fold change vs agonist alone; higher = enhanced NF-kB activity
# How it was run: as §1
# RAW-Dual [3] = experiment: NF-kB SEAP reporter activity, fold change vs agonist alone; cytotoxicity flag (confluency mask): not cytotoxic; higher = enhanced NF-kB activity
# How it was run: as §1
# [4] = agonist: ODN 1826 (TLR9) 0.5 ug/mL
# [5] = agonist: Pam2CSK4 (TLR2/6) 0.1 ug/mL
# [6] = agonist: Pam3CSK4 (TLR2/1) 0.1 ug/mL
# [7] = library stock concentration (final ~1000-fold dilution): 10 mM, cytotoxicity flag (confluency mask): cytotoxic (confluency <70% of control), agonist: Imiquimod (TLR7) […]
# [8] = library stock concentration (final ~1000-fold dilution): 10 mM, cytotoxicity flag (confluency mask): cytotoxic (confluency <70% of control), agonist: MPLA (TLR4) […]
# [9] = library stock concentration (final ~1000-fold dilution): 10 mM, cytotoxicity flag (confluency mask): not cytotoxic, agonist: Imiquimod (TLR7) […]
# [10] = library stock concentration (final ~1000-fold dilution): 10 mM, cytotoxicity flag (confluency mask): not cytotoxic, agonist: MPLA (TLR4) […]
smiles,measurement,setting,value
C=CCn1c(=O)c2cnc(Nc3ccc(N4CCN(C)CC4)cc3)nc2n1-c1cccc(C(C)(C)O)n1 (library stock concentration (final ~1000-fold dilution): 10 mM),NF-kB SEAP reporter activity,RAW-Dual [1]; agonist: LPS (TLR4) 0.1 ug/mL,0.933
same,NF-kB SEAP reporter activity,RAW-Dual [1]; [4],0.203
same,NF-kB SEAP reporter activity,RAW-Dual [1]; [5],0.914
same,NF-kB SEAP reporter activity,RAW-Dual [1]; [6],1.07
CCN(CC)CCOc1ccc(Nc2ncc3cc(-c4c(Cl)cccc4Cl)c(=O)n(C)c3n2)cc1,NF-kB SEAP reporter activity,RAW-Dual [2]; [7],0.492
same,NF-kB SEAP reporter activity,RAW-Dual [2]; [8],0.332
C=CC(=O)Nc1cccc(Sc2nc(Nc3ccc(N4CCN(C)CC4)cc3)ncc2Cl)c1,NF-kB SEAP reporter activity,RAW-Dual [2]; [9],0.33
same,NF-kB SEAP reporter activity,RAW-Dual [2]; [10],0.408
Cc1cnc(Nc2ccc(N3CCN(C)CC3)cc2)nc1Nc1cccc(S(=O)(=O)NC(C)(C)C)c1 (library stock concentration (final ~1000-fold dilution): 10 mM),NF-kB SEAP reporter activity,RAW-Dual [3]; agonist: LPS (TLR4) 0.1 ug/mL,7
same,NF-kB SEAP reporter activity,RAW-Dual [3]; [4],0.913
same,NF-kB SEAP reporter activity,RAW-Dual [3]; [5],2.15
same,NF-kB SEAP reporter activity,RAW-Dual [3]; [6],0.84
Cc1cnc(Nc2ccc(OCCN3CCCC3)cc2)nc1Nc1cccc(S(=O)(=O)NC(C)(C)C)c1 (library stock concentration (final ~1000-fold dilution): 10 mM),NF-kB SEAP reporter activity,RAW-Dual [1]; agonist: LPS (TLR4) 0.1 ug/mL,4.34
same,NF-kB SEAP reporter activity,RAW-Dual [1]; [4],1.22
same,NF-kB SEAP reporter activity,RAW-Dual [1]; [5],2.05
same,NF-kB SEAP reporter activity,RAW-Dual [1]; [6],3.55
Cc1cnc(Nc2ccc(N3CCN(C)CC3)cc2)nc1Nc1cccc(S(=O)(=O)NC(C)(C)C)c1,NF-kB SEAP reporter activity,RAW-Dual [2]; [9],1.01
same,NF-kB SEAP reporter activity,RAW-Dual [2]; [10],0.945
C=CC(=O)Nc1cccc(Nc2nc(Nc3ccc(OCCOC)cc3)ncc2F)c1 (library stock concentration (final ~1000-fold dilution): 10 mM),NF-kB SEAP reporter activity,RAW-Dual [3]; agonist: LPS (TLR4) 0.1 ug/mL,1.12
same,NF-kB SEAP reporter activity,RAW-Dual [3]; [4],0.8
same,NF-kB SEAP reporter activity,RAW-Dual [3]; [5],0.545
same,NF-kB SEAP reporter activity,RAW-Dual [3]; [6],0.672
c1ccc(C(c2ccccc2)N2CCN(Cc3ccc4c(c3)OCO4)CC2)cc1,NF-kB SEAP reporter activity,RAW-Dual [2]; [9],1.19
same,NF-kB SEAP reporter activity,RAW-Dual [2]; [10],0.686
c1ccc(C(c2ccccc2)N2CCN(Cc3ccc4c(c3)OCO4)CC2)cc1 (library stock concentration (final ~1000-fold dilution): 10 mM),NF-kB SEAP reporter activity,RAW-Dual [3]; agonist: LPS (TLR4) 0.1 ug/mL,0.717
same,NF-kB SEAP reporter activity,RAW-Dual [3]; [4],0.728
same,NF-kB SEAP reporter activity,RAW-Dual [3]; [5],1.38
same,NF-kB SEAP reporter activity,RAW-Dual [3]; [6],0.699
O=c1ncnc2[nH][nH]cc1-2,NF-kB SEAP reporter activity,RAW-Dual [2]; [9],0.925
same,NF-kB SEAP reporter activity,RAW-Dual [2]; [10],1.08
O=c1ncnc2[nH][nH]cc1-2 (library stock concentration (final ~1000-fold dilution): 10 mM),NF-kB SEAP reporter activity,RAW-Dual [3]; agonist: LPS (TLR4) 0.1 ug/mL,0.941
same,NF-kB SEAP reporter activity,RAW-Dual [3]; [4],1.03
same,NF-kB SEAP reporter activity,RAW-Dual [3]; [5],1.06
same,NF-kB SEAP reporter activity,RAW-Dual [3]; [6],1.16
C=C(C)C1CCC2(C)CCC3(C)C(CCC4C5(C)CCC(O)C(C)(C)C5CCC43C)C12 (configuration not stated),NF-kB SEAP reporter activity,"RAW-Dual [2]; library stock concentration (final ~1000-fold dilution): 2 mM, cytotoxicity flag (confluency mask): not cytotoxic, agonist: Imiquimod (TLR7) […]",1
same,NF-kB SEAP reporter activity,"RAW-Dual [2]; library stock concentration (final ~1000-fold dilution): 2 mM, cytotoxicity flag (confluency mask): not cytotoxic, agonist: MPLA (TLR4) […]",1.05
C=C(C)C1CCC2(C)CCC3(C)C(CCC4C5(C)CCC(O)C(C)(C)C5CCC43C)C12 (configuration not stated) (library stock concentration (final ~1000-fold dilution): 2 mM),NF-kB SEAP reporter activity,RAW-Dual [3]; agonist: LPS (TLR4) 0.1 ug/mL,1.25
same,NF-kB SEAP reporter activity,RAW-Dual [3]; [4],0.949
same,NF-kB SEAP reporter activity,RAW-Dual [3]; [5],1.06
same,NF-kB SEAP reporter activity,RAW-Dual [3]; [6],0.917
CC(C)COCC(CN(Cc1ccccc1)c1ccccc1)N1CCCC1.Cl.O (configuration not stated),NF-kB SEAP reporter activity,RAW-Dual [2]; [7],0.745
same,NF-kB SEAP reporter activity,RAW-Dual [2]; [8],1.24
